The list is not random: actives were taken first. Their share in the collection is about 7.6%.
RORgamma inh – blocks mouse ROR gamma transcriptional activity. P51450. 5.4% of 310,000 active. Drosophila S2 Gal4-RORgamma UAS-luciferase reporter, 20 h. Potency, µM (titrated, usually from 53.6 µM), actives largely listed as inhibitors; also: nearly all actives have a fitted effect of over 60% in size
Target sequence (P51450 whole entry, looked up, the tested form may be a part): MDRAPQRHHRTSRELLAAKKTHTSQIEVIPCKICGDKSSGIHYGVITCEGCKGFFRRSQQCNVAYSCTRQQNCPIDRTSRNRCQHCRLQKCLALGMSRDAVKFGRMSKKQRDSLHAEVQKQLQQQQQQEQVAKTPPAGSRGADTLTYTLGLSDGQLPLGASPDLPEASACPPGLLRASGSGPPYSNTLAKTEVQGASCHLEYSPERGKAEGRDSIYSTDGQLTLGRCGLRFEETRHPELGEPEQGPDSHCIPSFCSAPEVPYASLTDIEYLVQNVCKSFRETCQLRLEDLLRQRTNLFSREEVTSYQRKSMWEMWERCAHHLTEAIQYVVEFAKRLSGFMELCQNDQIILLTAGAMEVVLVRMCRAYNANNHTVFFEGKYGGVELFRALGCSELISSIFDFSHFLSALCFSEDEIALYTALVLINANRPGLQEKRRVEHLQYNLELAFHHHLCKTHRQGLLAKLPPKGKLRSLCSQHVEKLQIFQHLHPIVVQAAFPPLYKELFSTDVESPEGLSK
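Drosophila Schneider cells stably carrying a metallothionein-driven Gal4 DBD–ROR gamma fusion and a UAS-Photinus luciferase reporter were exposed to compound for 1 hr, then induced with copper sulfate (700 uM final) for 20 hr at ambient temperature before luminescence reading.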
ELG1 DNA repair – ELG1-dependent DNA repair inhibition. AID 504467. HEK293T ELG1-luciferase reporter, luminescence, 16 h; DNA damage induced by 5-fluorouridine. Potency, µM (titrated, usually from 46.1 µM), hits mostly inhibitors. 2.3% of 330,000 active; also: nearly all actives have a fitted effect of over 55% in size
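DMSO vehicle served as the neutral condition. Each well held 2,000 cells given 5-fluorouridine plus compound; after 16 hr at 37 °C/5% CO2, ONE-Glo was added and luciferase measured 30 min later.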
BRCA1 expr up – BRCA1 expression activation | 1.1% of 380,000 active | Potency, µM (top dose mostly 46.1 µM), usual class: activators | MCF7-BRCA1-FFLuc reporter, luminescence, 48 h; response scale: scaled: vehicle 0%, 10 µM genistein 100%; also: nearly all actives have a fitted effect of over 80% in size
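Reporter cells (MCF7, BRCA1 promoter-firefly luciferase) received library compounds across a concentration series for 48 h. End-point luminescence was measured and concentration-effect curves derived after normalization.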
Giardia kill – kills Giardia lamblia; activity change, % at 7.66 µM, hits read low; 0.15% of 340,000 active; Giardia lamblia trophozoite viability; in the data active = activity change below about -80%; inconclusive = between about -30% and that limit;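 also: parasites exposed to compound for two days anaerobically before the ATP read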
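ATP-content bioluminescence gauges trophozoite survival. Cells (100/well) receive compound and incubate anaerobically for 48 hrs at 37 deg C; detection reagent follows for 15-30 min at room temperature.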
VP16 counter – counter-screen for ROR gamma inhibitors: Gal4-VP16 reporter. Drosophila S2 Gal4-VP16 UAS-luciferase, luminescence, 20 h. Potency, µM (top dose mostly 53.6 µM), usual class: inhibitors. 3.5% of 310,000 active;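 also: Gal4-VP16 expression switched on by copper sulfate through the metallothionein promoter; nearly all actives have a fitted effect of over 50% in size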
p53 reactivator – restores transcriptional activity of mutant p53; H1299 p53-A138V BP100-luciferase reporter, luminescence, 24 h; Potency, µM (titrated, usually from 92.2 µM), most hits filed as activators; 0.063% of 320,000 active; also: nearly all actives have a fitted effect of over 45% in size
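H1299 (p53-null), stable ts p53-A138V + BP100-Luc; 1000 cells/well, Opti-MEM/10% FBS; cpd 4 pt, 1:5; 24 h, 37 deg C, 5% CO2; detection reagent 10 min RT; luminescence.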
Numbers stand for hits; . = inactive; ? = inconclusive; / = no result given; [ ] = dose if it differs, or a comment. Unless noted, calls follow the shape of the dose curve; as a rule, active = well fitted curve in the direction sought with a large enough effect; inconclusive = small, poorly fitted or top-dose-only effect, or another doubt; inactive = no such curve, though single readings can be large; an effect the other way counts as inactive or inconclusive.

SMILES	RORgamma inh	ELG1 DNA repair	BRCA1 expr up	Giardia kill	VP16 counter	p53 reactivator
CCOC(=O)Cc1csc(SCC(=O)c2c(N)n(CC(C)C)c(=O)n(C)c2=O)n1	?	5.17µM	.	.	10µM	.
CCCc1c(C(=O)N/N=C/c2ccc(C)o2)nnn1-c1nonc1N	/	/	.	/	/	/
Cc1ccc(NC(=S)NCCC(c2ccccc2)c2ccccc2)c(C)c1	3.55µM	.	.	.	.[0.365 µM]	.
O=C(NC1=NCCS1)c1cc(-c2cccc(Br)c2)nc2ccccc12	7.1µM	?	.	.	?	.
COC(=O)c1ccc(COC(=O)c2ccc(N(C)C)cc2)cc1	.	.	5µM	.	?	.
Cc1ccc(NC2=CC(=O)C(=O)c3ccccc32)cc1	?	?	.	.	?	.
CSCCC1NC(=O)N(CC(=O)Nc2ccc(Br)cc2Br)C1=O (configuration not stated)	.	.	.	.	.	.
CCOC(=O)C(Sc1cc(-c2ccccc2)nc2ncnn12)C(C)=O (configuration not stated)	0.63µM	.	.	.	2.8µM	.
O=C1C(Cl)=C(NCCN2CCCCC2)C(=O)c2ccccc21	10µM	20.6µM	.	.	?	.
O=C(c1cc(-c2ccc(Br)cc2)on1)N1CCOCC1	10µM	?	.	.	?	?
Cc1ccc2nc(-c3ccncc3)cc(C(=O)NCCc3ccc(F)cc3)c2c1	.	.	.	.	.	.
CC(C)=O	.	/	/	/	.	/
Cc1c(NC(=O)c2cccc(NC(=O)Cc3ccc(Cl)cc3)c2)c(=O)n(-c2ccccc2)n1C	/	.	.	.	/	.
Cc1ccc(F)cc1NC(=S)NCCc1ccccc1	?	.	.	.	.	.
O=C(NCCc1ccccc1)c1cccc(NC(=O)C2CCC2)c1	/	/	?	.	/	/
O=C(COc1ccc(S(=O)(=O)NC2CCCCC2)cc1)N1CCN(c2ccc(F)cc2)CC1	.	9.2µM	.	.	?	.
CC1=C(C(=O)O)N2C(=O)C(NC(=O)c3nn(C)cc3[N+](=O)[O-])C2SC1 (configuration not stated)	.	.	.	.	.[10 µM]	.
O=C(NNc1nc2ccc(Cl)cc2s1)c1cc(-c2cccs2)nc2ccccc12	1.1µM	?	.	.	?	.
CC(C)CNC(=O)CC(=O)N/N=C/c1ccc(Br)cc1	.	?	.	.	.	.
COC(=O)c1ccccc1NC(=S)NC(=O)C1CCCCC1	12.6µM	.	.	.	?	.
CCOC(=O)Cc1csc(NC(=S)NC(=O)CC(C)C)n1	11µM	?	.	.	?	.
Cc1ccc(NC(=O)CCCn2c(=S)[nH]c3ccsc3c2=O)cc1C	13µM	.	.	.	?	.
Cc1cccc(-n2c(C)cc(/C=N/NC(=O)c3cccc([N+](=O)[O-])c3C)c2C)c1	7.94µM	.	.	.	?	.
O=C(Nc1ccccc1)N(CCc1nc2ccccc2[nH]1)C1CCCC1	.	.	.	.	.	.
Oc1ccc(Br)cc1/C=N/n1c(-c2ccccc2)n[nH]c1=S	/	.	.	.	/	/
SMILES	RORgamma inh	ELG1 DNA repair	BRCA1 expr up	Giardia kill	VP16 counter	p53 reactivator
CCC1CCCCN1Cc1ccc(OC)c(C)c1C (configuration not stated)	11µM	.	.	.	.	.
Cc1nn(-c2ccccc2)c(C)c1/C=N/NC(=O)c1ccccc1O	?	?	.	.	?	.
COc1cc(CC(NC(C)=O)C(=O)NC2CCN(C(=O)C3CC3)CC2)cc(OC)c1 (configuration not stated)	.	.	.	.	.	.
S=C(c1ccc(-c2ccccc2Cl)o1)N1CCOCC1	.	?	7.1µM	.	.	?
CN(c1ccc(C(=O)NCCSCc2ccccc2)cc1)S(=O)(=O)c1ccccc1	.	.	.	.	.	.
COc1ccc(C(=O)NC(=S)N2CC(C)OC(C)C2)cc1 (configuration not stated)	5.62µM	.	.	.	6.31µM	.
CCc1ccc(C2=NN(C(=O)OC)C(O)(C(F)(F)F)C2)cc1 (configuration not stated)	11µM	?	.	.	?	.
Cc1ccc(NC(=O)CN(C)C(=O)Cn2ncc(Cl)c(Cl)c2=O)cc1	.	?	.	.	.	.
COc1cc([N+](=O)[O-])cc(/C=C2/SC(=S)N(Cc3ccccc3)C2=O)c1O	?	?	.	.	5.01µM	.
FC(F)(F)c1ccccc1-n1c(-c2cnccn2)n[nH]c1=S	11µM	?	.	.	.	.
CCC(C)Nc1nc(N)c([N+](=O)[O-])c(Nc2ccccc2OC)n1 (configuration not stated)	.	.	.	.	.	.
COc1ccc(OCC(=O)NNC(=S)NC(=O)C2CCCCC2)cc1	14.1µM	.	/	/	.	.
Cc1ccc(S(=O)(=O)N2CCCC2CNC(=O)C(=O)Nc2ccccc2)cc1 (configuration not stated)	/	?	.	.	/	.
O=[N+]([O-])c1ccc(/C=N\NS(=O)(=O)c2ccc(F)cc2)o1	?	.	.	?	14.1µM	.
COc1ccc(NC(=O)c2cc(C)nn2-c2ccccc2)cc1	.	.	.	.	.	.
O=C(N/N=C/c1ccccc1C(F)(F)F)c1ccc2nc[nH]c2c1	.	?	7.1µM	.	.	.
COCCSc1nnc(NC(=O)C(C)(C)C)s1	.	?	5.6µM	.	?	.
Cc1ccc(-c2nnc(-c3ccccc3Br)o2)cc1	13µM	?	?	?	?	/
CC1=NN(C(N)=S)C(=O)C1N=Nc1ccccc1[N+](=O)[O-] (configuration not stated)	/	/	.	/	/	/
CC(C)C[C@H](NC(=O)c1[nH]cnc1C(=O)N[C@@H](Cc1ccccc1)C(=O)OCc1ccccc1)C(=O)OC(C)(C)C	5.6µM	.	.	.	16µM	/
Cc1ccc(S(=O)(=O)/N=C(/NC(=S)Nc2ccccc2)c2ccccc2)cc1	.	?	?	.	.	?
O=C(NCc1ccc2c(c1)OCO2)c1ccc2c(c1)N(Cc1ccccc1F)C(=O)c1ccccc1S2=O (configuration not stated)	/	/	.	/	/	/
COc1ccc(OC)c(NC(=O)CN2C(=O)CSc3ccc(S(=O)(=O)N4CCCC4)cc32)c1	.	.	.	.	.	.
Cc1nc2c(cnn2-c2ccc(Cl)cc2)c(=O)n1-c1ccc(N2CCC(C)CC2)cc1	.	?	/	/	.	.
CC(NC(=O)c1ccc(N2CCCC2=O)cc1)c1ccccc1 (configuration not stated)	.	.	.	.	.	.
O=C(NCc1ccc(F)cc1)C(=O)Nc1nc(C23CC4CC(CC(C4)C2)C3)cs1	5.62µM	.	.	.	3.98µM	.

Assay outcomes from PubChem.
